This note sets out measurements from PubChem BioAssay AID1345085 (National Center for Advancing Translational Sciences (NCATS), 2018).

The test concerns CASKI. Briefly: Confirmatory qHTS for gynecologic anti-cancer compounds from libraries of approved drugs and bioactive compounds. Further: nearly all actives have a fitted effect of over 55% in size. The following applies: gynecologic cancer cell panel viability, ATPlite luminescence, 48 h; series mostly up to 57.6 µM. The procedure, abridged:
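IC50 values derive from an ATPlite ATP-content luminescence assay following 48 h treatment at 37 C. Each compound ran as an 11-concentration, threefold series (57.5 uM to 0.977 nM); HEK 293T served as control line for selectivity index.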

Records with an inconclusive call do not appear. Unmarked numbers belong to inactive results. The source made the active and inactive calls. The call rests on the fitted dose curve; in most records, active means well fitted cell-killing curve with a large enough effect; inconclusive means small, poorly fitted or top-dose-only effect, or effect the other way; inactive means no such curve, though single readings can be large or run the other way.
On the % scale 0 is the no-effect control and ±100 the full control effect; potency means the concentration at half of the fitted maximal effect.

As for `CC(=O)c1cnc2ccc(-c3cc(Cl)c(O)c(Cl)c3)nc2c1NC1CCC(CN(C)C)CC1` (configuration not stated), the Potency was 0.559 µM (active).

Turning to `CCS(=O)(=O)N1CCN(c2ccc(Nc3ncc(C(N)=O)c(NC4CC4)n3)cc2)CC1`, the Potency was 10.9 µM (active).

In the case of `OCc1ccc(-c2ccc(-c3ccc(CO)s3)o2)s1`, the Potency entry is “inactive”.

On to `CN1CCN(c2cccc(Nc3nc4c(-c5ccc(S(C)(=O)=O)cc5)cccn4n3)c2)CC1`, for which the Potency entry is “inactive”.

Take `CNC(=O)CN1CCC(Oc2cc3c(Nc4cccc(Cl)c4F)ncnc3cc2OC)CC1`: the Potency is 10.9 µM (active).

For the compound `CC[C@@]1(O)C(=O)OCc2c1cc1n(c2=O)Cc2cc3c(CN(C)C)c(O)ccc3nc2-1`, the Potency was 1.09 µM (active).

Consider `Cc1ccc(C(=O)N(CCCN)C(c2oc3cc(Cl)ccc3c(=O)c2Cc2ccccc2)C(C)C)cc1` (configuration not stated), for which the Potency is 27.3 µM (active).

For the compound `CN(C)C/C=C/C(=O)Nc1cc2c(Nc3ccc(F)c(Cl)c3)ncnc2cc1OC1CCOC1` (configuration not stated), the Potency was 21.7 µM (active).

For `CC[C@H](Nc1ncnc2nc[nH]c12)c1nc2cccc(F)c2c(=O)n1-c1ccccc1`, the activity change, negative = viability loss is -2.62% [at 10.7 µM].

Regarding `Cc1nc(Nc2n[nH]c3c2CN(C(=O)NC(CN(C)C)c2ccccc2)C3(C)C)c2sccc2n1` (configuration not stated), the Potency was 3.06 µM (active).

Regarding `Cc1nc(NC(=O)N2CCCC2C(N)=O)sc1-c1ccnc(C(C)(C)C(F)(F)F)c1` (configuration not stated), the Potency was 7.69 µM (active).

As for `CCCCc1nc2cc(/C=C/C(=O)NO)ccc2n1CCN(CC)CC`, the Potency is 4.85 µM (active).

As to `O=C(c1ccc(F)c(F)c1Nc1ccc(I)cc1F)N1CC(O)([C@@H]2CCCCN2)C1`, the Potency was 17.2 µM (active).

Regarding `COCCOc1nc(-c2ccc(Cl)c(Cl)c2)n(-c2ccc(NC(=O)CCl)cc2)n1`, the Potency entry was “inactive”.

As for `Cc1ccc(C(=O)Nc2cccc(C(F)(F)F)c2)cc1-c1ccc2nc(NCCN3CCOCC3)ncc2c1`, the Potency was 12.2 µM (active).

As to `CCOC(=O)C1=C(C)NC2=C(C(=O)CC(C)(C)C2)C1c1ccc(-c2ccccc2)cc1` (configuration not stated), the Potency result was “inactive”.

As for `OCCNC1CCCc2c1[nH]c1ccc(-c3ccccc3)cc21` (configuration not stated), the Potency is 30.6 µM (active).

`Nc1ccc(-c2ccc3ncc4ccc(=O)n(-c5cccc(C(F)(F)F)c5)c4c3c2)cn1`: the Potency was 1.93 µM (active).

For `NC(=O)Nc1cc(-c2cccc(F)c2)sc1C(=O)NC1CCCNC1` (configuration not stated), the Potency was 2.17 µM (active).

Consider `CN[C@@H](C)C(=O)N[C@H]1CN(C(=O)CC(C)C)CC[C@H]2CC[C@@H](C(=O)NC(c3ccccc3)c3ccccc3)N2C1=O`, for which the Potency result was “inactive”.

`COc1ccc2c(c1)c(CC(=O)O)c(C)n2C(=O)c1ccc(Cl)cc1`: the Potency entry was “inactive”.

Consider `S=c1nc[nH]c2nc[nH]c12`, for which the Potency was 4.85 µM (active).

`Cc1nc(N)ncc1-c1nc(N2CCOCC2)c2sc(C(C)(C)O)cc2n1`: the Potency was 0.769 µM (active).

In the case of `C=CC(=O)Nc1cccc(Oc2nc(Nc3ccc(N4CCN(C)CC4)cc3)ncc2Cl)c1`, the Potency was 10.9 µM (active).

Consider `CCS(=O)(=O)c1cccc(-c2cc(C(=O)NC3CCN(C)CC3)c(C)c3[nH]c4ncc(C)cc4c23)c1`, for which the Potency was 4.76 µM (active).

`CCc1nc(C(N)=O)c(Nc2ccc(N3CCC(N4CCN(C)CC4)CC3)c(OC)c2)nc1NC1CCOCC1`: the Potency is 11.9 µM (active).

As for `Fc1cc(-c2cccc3ncc(-c4cnn(C5CCNCC5)c4)nc23)cc(F)c1CN1CCOCC1`, the Potency was 34.3 µM (active).

In the case of `C=CC(=O)Nc1cc2c(Nc3ccc(F)c(Cl)c3)ncnc2cc1OCCCN1CCOCC1`, the Potency was 27.3 µM (active).

Take `Cc1nc(N)sc1-c1ccnc(Nc2ccc(N3CCOCC3)cc2)n1`: the Potency is 24.3 µM (active).

As to `NC(=O)c1cnc(-c2ccc(C3(N)CCC3)cc2)c(-c2ccccc2)c1`, the Potency was 21.7 µM (active).

As for `Cc1ccc(C(N)=O)cc1Nc1nccc(-c2cn(C(C)C)c3cnccc23)n1`, the Potency is 17.2 µM (active).

`CN(C)C1CCN(C(=O)c2ccc(NC(=O)Nc3nc(N4CCOCC4)nc(N4CCOCC4)n3)cc2)CC1`: the Potency was 0.273 µM (active).

Regarding `CC(C)(C)C(=O)OCOP(=O)(COCCn1cnc2c(N)ncnc21)OCOC(=O)C(C)(C)C`, the Potency entry is “inactive”.

As to `CC(C)C[C@H](NC(=O)[C@H](Cc1ccccc1)NC(=O)c1cnccn1)B(O)O`, the Potency is 0.0343 µM (active).

Turning to `COc1ccccc1N1CCN(CC(O)COc2cccc3ccccc23)CC1` (configuration not stated), the Potency result was “inactive”.

With `Cc1ccccc1C(OCCN(C)C)c1ccccc1` (configuration not stated), the Potency entry was “inactive”.

On to `COc1ccc(CCC(=O)c2c(O)cc(O[C@@H]3O[C@H](CO)[C@@H](O)[C@H](O)[C@H]3O[C@@H]3O[C@@H](C)[C@H](O)[C@@H](O)[C@H]3O)cc2O)cc1O`, for which the Potency result was “inactive”.
